In the library only some 18% were active in any assay of this set; here they are far more common.
DT40 TDP1 CPT: DT40-hTDP1 cell growth loss with CPT. 12% of 420,000 active. Potency, µM (series often up to 46.2 µM), actives largely listed as inhibitors. chicken DT40 Tdp1-/-;hTDP1 cells + 20 nM CPT, ATP luminescence, 48 h. AID 686979; note: nearly all actives have a fitted effect of over 55% in size
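Chicken DT40 Tdp1-/- cells stably complemented with human TDP1 were seeded at 400 cells/well in medium containing 20 nM camptothecin, exposed to pin-transferred compounds, and grown at 37 °C for at least 48 hr. Viability was read as ATP luminescence.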
TDP1 cell noCPT: qHTS for Inhibitors of human tyrosyl-DNA phosphodiesterase 1 (TDP1): qHTS in cells in absence of CPT. 15% of 420,000 active. Potency, µM (titrated, usually from 46.2 µM), hits mostly inhibitors. DT40 Tdp1-/- hTDP1 cells, no CPT, ATP luminescence, 48 h; note: nearly all actives have a fitted effect of over 55% in size
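A cellular qHTS used chicken DT40 cells lacking endogenous Tdp1 but carrying stably transfected human TDP1. Compounds were applied without camptothecin, and cell growth kinetics were judged by ATP-dependent luminescence after ≥48 hr.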
PLK1 PBD inh: PLK1 (human) polo-box domain binding inhibition. Potency, µM, hits mostly inhibitors. 2.8% of 360,000 active. AID 720504. Plk1 PBD binding of FITC phosphopeptide, fluorescence polarization; note: series mostly up to about 57 µM; nearly all actives have a fitted effect of over 65% in size
KAT2A inh: inhibitors of human GCN5L2 histone acetyltransferase. Q92830. GCN5L2 HAT assay, ThioGlo1 CoA-SH fluorescence. Potency, µM (series often up to 58.9 µM), actives largely listed as inhibitors. 0.21% of 390,000 active
Target sequence (Q92830 whole entry, looked up): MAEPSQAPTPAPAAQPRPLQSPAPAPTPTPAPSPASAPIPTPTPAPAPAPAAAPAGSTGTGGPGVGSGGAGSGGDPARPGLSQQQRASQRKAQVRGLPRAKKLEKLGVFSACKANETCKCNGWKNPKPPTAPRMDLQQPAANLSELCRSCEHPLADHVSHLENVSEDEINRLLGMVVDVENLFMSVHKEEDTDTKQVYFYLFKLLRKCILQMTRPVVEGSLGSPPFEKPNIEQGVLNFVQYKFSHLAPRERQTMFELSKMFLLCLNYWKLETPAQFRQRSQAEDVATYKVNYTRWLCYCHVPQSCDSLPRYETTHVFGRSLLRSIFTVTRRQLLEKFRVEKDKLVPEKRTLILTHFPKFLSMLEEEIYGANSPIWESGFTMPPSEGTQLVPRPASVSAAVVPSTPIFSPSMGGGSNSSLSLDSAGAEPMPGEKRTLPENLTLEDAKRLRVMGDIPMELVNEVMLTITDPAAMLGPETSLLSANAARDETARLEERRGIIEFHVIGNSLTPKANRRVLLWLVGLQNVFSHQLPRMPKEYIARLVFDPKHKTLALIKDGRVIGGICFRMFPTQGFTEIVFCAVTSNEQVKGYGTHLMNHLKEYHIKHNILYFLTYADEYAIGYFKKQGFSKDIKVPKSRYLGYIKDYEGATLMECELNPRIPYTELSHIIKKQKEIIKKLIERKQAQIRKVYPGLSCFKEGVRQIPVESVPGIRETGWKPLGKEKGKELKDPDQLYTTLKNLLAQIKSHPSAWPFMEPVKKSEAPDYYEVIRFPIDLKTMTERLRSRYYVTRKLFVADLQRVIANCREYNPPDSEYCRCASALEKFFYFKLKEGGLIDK
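Compounds, pin-transferred from DMSO stocks, meet 20nM GCN5L2 for 15 min before the reaction begins with H3(1-25) peptide (75uM) and acetyl-CoA (70uM). Thiol-reactive ThioGlo1 reports CoA release over 20 min at room temperature.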
VDR inh: vitamin D3 receptor (human) inhibition. P11473. VDR-SRC2-3 peptide fluorescence polarization, 2 h. 0.93% of 400,000 active. AID 504847. Potency, µM, actives largely listed as inhibitors
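The screen uses fluorescence polarization to detect compounds that interfere with recruitment of the SRC2-3 coactivator peptide to VDR; plates are read after 2 h at room temperature.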
TDP1 inh: TDP1 (human) enzyme inhibition | recombinant TDP1, AlphaScreen DNA substrate cleavage | 0.28% of 350,000 active | Potency, µM (highest dose often 130 µM), hits mostly inhibitors; note: nearly all actives have a fitted effect of over 40% in size
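Recombinant E. coli-expressed Tdp1 (1 nM) preincubated with compound 15 min at RT, then 5'-biotin/3'-phosphotyrosine-FITC DNA substrate (15 nM) added for 5 min. AlphaScreen beads (10 ug/ml) added, 10 min RT; tyrosine-FITC cleavage read as signal loss.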
A number is an active result; - = inactive; ? = inconclusive; . = no result shown; ! = a repeat was not active; [ ] = another dose, or the depositor's remark. Calls come from the whole dose curve; as a rule, active = well fitted curve in the direction sought with a large enough effect; inconclusive = small, poorly fitted or top-dose-only effect, or another doubt; inactive = no such curve, though single readings can be large; an effect the other way counts as inactive or inconclusive.

SMILES	DT40 TDP1 CPT	TDP1 cell noCPT	PLK1 PBD inh	KAT2A inh	VDR inh	TDP1 inh
Cc1c(C)c2cc(Cl)c(OCC(=O)N3CCN(c4ccc(F)cc4)CC3)cc2oc1=O	-	-	-	-	-	-
Cc1ccc(Cl)cc1N1CCN(C(=O)C2CCN(S(=O)(=O)c3cccc4nonc34)CC2)CC1	11.6µM	7.31µM	.	-	-	-
CC(=O)OC[C@@H]1O[C@H](CCO/N=C(\C)CCN2CCCc3nc(C)c(C)cc32)C=C[C@@H]1OC(C)=O	.	.	.	.	.	-[21 µM]
CCCCCCCCC(=O)NC(NC(=S)N1CCOCC1)C(Cl)(Cl)Cl (configuration not stated)	?	14.6µM	-	-	-	-
CCOc1ccc(/C=C2/SC(=S)N(CCC(=O)Nc3ccc(C(=O)O)cc3)C2=O)cc1	-	-	?	-	-	10µM
COc1ccc(C2c3[nH]c4ccccc4c3CCN2C(=O)c2ccccc2C(C)=O)c(F)c1 (configuration not stated)	?	?	-	-	-	.
COc1ccc(CCNC(=O)Cc2c(C)c3c(cc(C)c4c(C)coc43)oc2=O)cc1OC	18µM	21µM	.	-	-	-
CCOC(=O)c1c(NC(C)=O)c2c3c(sc2n1Cc1nc(-c2ccccc2C)oc1C)CCCC3	-	-	.	-	-	-
Cn1c(N)c(C(=O)COC(=O)/C=C/c2ccc(Cl)cc2Cl)c(=O)n(C)c1=O	?	16µM	-	-	-	-
Cc1ccccc1C(=O)Nc1ccccc1-c1nnn(CC(=O)Nc2ccc3c(c2)OCCO3)n1	23.1µM	14.6µM	-	?	-	-
Cc1ccc2c(c1)c(=O)c1ccccc1n2CCCC(=O)Nc1c(F)cccc1F	-	-	.	-	-	-[12.3 µM]
Cc1cccc(N2CCN(C(=O)c3ccc4nc(-c5ccco5)c(-c5ccco5)nc4c3)CC2C)c1 (configuration not stated)	18.4µM	18.4µM	-	-	-	-
C=CCn1c(SCC(=O)Nc2ccc(N3CCOCC3)cc2)nc2ccccc2c1=O	-	-	-	-	-	-
CCCc1[nH]nc2c1C(c1ccc(OC)c(CSC3=NCCS3)c1)C(C#N)=C(N)O2 (configuration not stated)	?	20.6µM	?	-	-	-
COC(=O)c1ccc(N2CCN(C)CC2)c(NC(=O)COc2ccc(C)cc2)c1	?	-	-	-	-	-
CCCCCn1c(C(Cc2ccccc2)NC(=O)COC)nc2ccccc21 (configuration not stated)	18.4µM	25.9µM	-	-	-	-
O=C1C(NS(=O)(=O)c2cccs2)=C(N2CCN(c3cccc(Cl)c3)CC2)C(=O)c2ccccc21	20.6µM	23.1µM	-	-	-	-
CN(C)c1ccc(C=C(C#N)C(=O)c2ccccc2)cc1Br	-	-	0.84µM	.	.	.
CCN1CCOC(=O)C1CC(=O)Nc1ccccc1C(F)(F)F (configuration not stated)	3.26µM	3.66µM	.	-	?	-
CC1CCN(C(=O)C2COc3ccccc3C2)CC1 (configuration not stated)	-	-	.	-	-	-
O=C1C[C@H](NC(=O)OCc2ccccc2)CO1	-	-	-	-	-	-
CNc1cc(-c2ccccc2C)ncn1	-	-	.	?	50µM	.
Clc1cccc2c1CCN(Cc1nc(-c3cnccn3)no1)C2	-	-	-	-	-	-
Nc1ccc(C(=O)N/N=C/c2cn(Cc3cccc(F)c3)c3ccccc23)cc1	?	?	-	-	-	-
CC(=O)c1cc(-c2ccccc2)n(CCC(=O)Nc2cc(C)cc(C)c2)c1C	?	?	.	-	-	-
SMILES	DT40 TDP1 CPT	TDP1 cell noCPT	PLK1 PBD inh	KAT2A inh	VDR inh	TDP1 inh
COc1ccccc1N(CC(=O)NCCSc1ccccc1)S(C)(=O)=O	-	-	-	-	-	-
Cc1cccc(-c2noc(-c3cccnc3NCc3ccco3)n2)c1	?	?	.	-	-	-
CCCNC(=O)C1(C)CCN(Cc2ccc(Oc3ccccc3)cc2)C1 (configuration not stated)	?	?	-	.	.	.
O=C(c1cc(COc2c(F)cccc2F)on1)N1CCC(c2ccncc2)CC1	9.2µM	9.2µM	-	-	-	-
CCOc1ccc(C(=O)Nc2ccc3oc(-c4cccc5ccccc45)nc3c2)cc1	?	?	.	-	-	-[12.3 µM]
O=C(CSc1nc2cc(Cl)ccc2s1)c1ccco1	-	?	?	-	-	-
Cc1ccc2c(c1)-n1c(nc3ccccc3c1=O)C(Cc1ccccc1)NC2=O (configuration not stated)	.	.	.	-	.	-
O=c1oc2c3c4c(cc2c2c1CCC2)OCCN4CCC3	18µM	?	-	?	-	-
CCC(C(N)=NCCc1ccc(OC)c(OC)c1)c1ccccc1 (configuration not stated)	15µM	8.2µM	-	-	-	.
CCOc1ccc(C2Nc3ccccc3-c3nnc(SCc4ccccc4)nc3O2)cc1OC (configuration not stated)	18µM	?	.	-	-	.
O=C(/C=C/c1ccco1)c1ccc(NC(=O)C23CC4CC(CC(C4)C2)C3)cc1	21µM	15µM	-	-	?	-
COCCN(CCOC)C(=O)c1cc2c(=O)n3ccccc3nc2s1	-	-	-	18µM	-	-
CC(OC(=O)Cc1n[nH]c(=O)c2ccccc12)C(=O)Nc1ccc(Cl)cn1 (configuration not stated)	?	?	-	-	-	-
COc1c(Cl)cc(Cl)cc1/C=N/NC(=O)c1nnn(-c2nonc2N)c1CN1CCC(C)CC1	14.6µM	?	-	-	-	-
COc1ccc(-c2nn3c(=O)cc(CN4CCN(C(=O)Nc5cc(C)ccc5C)CC4)nc3s2)cc1	-	?	.	-	-	-
CCN1CCN(Cc2ccc(C(=O)Nc3ccc(C)c(NCc4cnc(NC(=O)OC)cn4)c3)cc2C(F)(F)F)CC1	?	-	-	-	-	.
CCOc1ccc(S(=O)(=O)N2CCN(c3ccccc3OC)CC2)c2cccnc12	?	23µM	-	-	-	-
COc1ccc(/C=C2\SC(=S)N(CCCC(=O)Nc3ccc(C(=O)O)cc3)C2=O)cc1OC	-	-	-	?	-	50µM
COc1ccccc1OCC(=O)Nc1ccc(N2CCCCC2)cc1	?	-	-	-	-	-
O=C(NCCc1ccccc1Cl)c1ccc(Cn2c(=O)c3cccn3c3cccnc32)cc1	10µM	10µM	.	-	-	-
COc1ccccc1NCC(O)Cn1c2ccccc2c2ccccc21 (configuration not stated)	?	?	-	-	-	-
NC(c1csc(Nc2ccc(C(=O)NCCO)cc2)n1)C1CCCCC1 (configuration not stated)	10.3µM	6.51µM	-	.	.	.
COCCCNC(=O)c1ccccc1C(F)(F)F	?	?	15µM	-	?	-
CC(NC(=O)CCn1c(=S)[nH]c2ccsc2c1=O)c1ccccc1 (configuration not stated)	-	-	-	-	-	-

Screening data (PubChem BioAssay)
